Assay [1] can be described thus: qHTS assay to identify small molecule antagonists of the vitamin D receptor (VDR) signaling pathway - cell viability counter screen (AID 743225; active = well fitted curve in the direction sought with a large enough effect in the repeat runs; an effect the other way counts as inactive or inconclusive; note: nearly all actives have a fitted effect of over 50% in size). Summed up: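 VDR-UAS-bla HEK 293T cells were plated and incubated 4 h at 37C, then dosed with compound plus 3 nM (final) 1-alpha,25-dihydroxyvitamin D3 for 16 h. After the 2 h beta-lactamase read, viability in the same wells was read as CellTiter-Glo luminescence after 30 min at room temperature.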
A general note: Quantitative high-throughput screening tests each substance at several concentrations.

Assay [2] in a line: qHTS assay to identify small molecule agonists of the NFkB signaling pathway - cell viability counter screen (AID 1159515). Note: series mostly up to about 61 µM; nearly all actives have a fitted effect of over 55% in size. The method, boiled down:
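Using the same wells as the NFkB reporter read, ME-180 NFkB-bla cells given compounds for 5 hr were assessed for viability via CellTiter-Glo, with luminescence taken after a 30 min room-temperature incubation.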

Assay [3] in a line: qHTS assay to identify small molecule agonists of the endoplasmic reticulum stress response signaling pathway (AID 1159516; active = well fitted activation curve with a large enough effect in the signal ratio in the repeat runs, not every such curve was filed as active; the % refers to the signal ratio). Summed up: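 An ESRE-bla HeLa cell assay: compounds were pin-transferred from DMSO onto overnight-plated cells and left 5 hr at 37 C. Substrate was then loaded for 2 hr at room temperature before reading fluorescence at 460 nm and 530 nm.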
Assay [4] in a line: qHTS assay to identify small molecule agonists of the endoplasmic reticulum stress response signaling pathway - cell viability counter screen (AID 1159517).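 Note: HeLa cells carrying an ER stress response element beta-lactamase reporter; series mostly up to about 61 µM; nearly all actives have a fitted effect of over 50% in size.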 Summed up: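 Cells, HeLa ESRE-bla; density, 1,500/well; dosing, 5 hr at 37 C, 5% CO2; readout, CellTiter-Glo luminescence after 30 min RT.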
A short description of assay [5]: qHTS assay to identify small molecule antagonists of the retinoid-related orphan receptor gamma (ROR-gamma) signaling pathway - cell viability counter screen (AID 1159520; active = well fitted curve in the direction sought with a large enough effect in the repeat runs; an effect the other way counts as inactive or inconclusive; note: nearly all actives have a fitted effect of over 50% in size). The method, boiled down: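 Cytotoxicity was read from cellular ATP (CellTiter-Glo luminescence) after 16 hr at 37 C with 1 uM doxycycline induction. The inducer was added 2 hr after compound transfer to Tet-on ROR gamma CHO cells.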

Assay [6] deals with Nuclear receptor ROR-gamma (Homo sapiens) (UniProt P51449). Put plainly: qHTS assay to identify small molecule antagonists of the retinoid-related orphan receptor gamma (ROR-gamma) signaling pathway (AID 1159521; active = well fitted curve in the direction sought with a large enough effect in the repeat runs; an effect the other way counts as inactive or inconclusive;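 note: CHO cells with doxycycline inducible ROR-gamma driving an RORE luciferase reporter; top concentration of the series differs between compounds; nearly all actives have a fitted effect of over 50% in size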). Summed up:
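Tet-on ROR-gamma CHO cells with ROR response element-luciferase reporter; compounds added 2 hr before 1 uM doxycycline induction, then 16 hr at 37 C. Antagonism scored as decreased ONE-Glo luminescence.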

Assay [7] is described as follows: qHTS assay to identify small molecule agonists of the AP-1 signaling pathway - cell viability counter screen (AID 1159525). Note: nearly all actives have a fitted effect of over 55% in size. Summed up: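 Luminescent ATP readout (Cell Titer Glo, 30 min RT), normalised to DMSO and tetra n-octyl ammonium bromide controls. Cells were ME-180 AP-1-bla in 0.5% dialyzed FBS Opti-MEM, with a 5 h, 37 °C compound exposure.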
Assay [8] is described as follows: qHTS assay to identify small molecule agonists of the AP-1 signaling pathway (AID 1159526).
Assay [9] has as its target Retinoic acid receptor RXR-alpha (Homo sapiens) (UniProt P19793). Put plainly: qHTS assay to identify small molecule agonists of the RXR signaling pathway (AID 1159527). Note: nearly all actives have a fitted effect of over 35% in size. Note: potency is the fitted concentration of half-maximal effect. Summed up:
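GeneBLAzer RXR-alpha-UAS-bla HEK 293T cells in 2% charcoal-stripped FBS medium were exposed to compounds for 16 hr at 37 C in agonist mode. Beta-lactamase reporter read as 460/530 nm FRET ratio after 2 hr substrate loading.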

Assay [10] can be described thus: qHTS assay to identify small molecule agonists of the RXR signaling pathway - cell viability counter screen (AID 1159529; active = well fitted curve in the direction sought with a large enough effect in the repeat runs; an effect the other way counts as inactive or inconclusive). The method, boiled down:
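RXR-alpha-UAS-bla HEK 293T cells in medium with 2% charcoal-stripped FBS were pre-incubated 5 hr, then compound-treated 16 hr at 37 C. Viability was read by CellTiter-Glo luminescence in the same wells as the beta-lactamase assay, with tetraoctyl ammonium bromide as positive control.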

Inconclusive results are not listed. Values without a mark were called inactive. Calls of active or inactive are those of the source. Unless noted, calls come from the whole dose curve.

Retinoic acid receptor RXR-alpha (Homo sapiens), sequence (P19793 whole entry, looked up): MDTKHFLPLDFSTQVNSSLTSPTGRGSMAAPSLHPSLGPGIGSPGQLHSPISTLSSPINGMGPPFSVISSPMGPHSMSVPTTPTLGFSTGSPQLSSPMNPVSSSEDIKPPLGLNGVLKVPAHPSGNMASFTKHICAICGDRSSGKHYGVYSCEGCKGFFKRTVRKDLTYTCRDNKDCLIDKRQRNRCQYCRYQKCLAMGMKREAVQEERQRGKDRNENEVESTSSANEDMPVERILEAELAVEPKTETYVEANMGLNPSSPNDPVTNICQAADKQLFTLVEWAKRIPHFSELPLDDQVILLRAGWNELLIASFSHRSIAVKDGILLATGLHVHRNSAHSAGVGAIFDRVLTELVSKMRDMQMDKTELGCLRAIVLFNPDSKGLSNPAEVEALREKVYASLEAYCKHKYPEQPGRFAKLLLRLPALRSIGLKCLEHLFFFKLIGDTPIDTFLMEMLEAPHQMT

`CCCCS`: the call in assay [1], in assay [2], in [4], in assay [5], in assay [6] and in assay [7] was inactive. Besides, the Potency result in assay [3], in assay [8] and in [9] was “inactive” each time.

As to `COc1cnc(NS(=O)(=O)c2ccc(N)cc2)nc1`, the compound was classed as inactive in assay [1], in [2], in assay [4], in assay [5], in assay [6] and in [7]. The Potency result in assay [3], in assay [8] and in [9] was “inactive” throughout.

Take `OCCC(F)(F)C(F)(F)C(F)(F)C(F)(F)C(F)(F)C(F)(F)F`: the result in assay [1], in [2], in assay [4], in assay [5], in assay [6] and in assay [7] was inactive. Further, the Potency result in assay [3], in assay [8] and in assay [9] was “inactive” each time.

With `Cc1cc2c(cc1CC(=O)c1sccc1S(=O)(=O)Nc1onc(C)c1Cl)OCO2`, the call in assay [1], in [2], in assay [4], in assay [5], in assay [6] and in assay [7] was inactive. Further, the Potency result in assay [3], in assay [8] and in assay [9] was “inactive” throughout.

In the case of `COC(=O)c1ccccc1Cl`, the result in [1], in [2], in assay [4], in [5], in assay [6] and in [7] was inactive. The Potency entry in [3], in [8], in [9] and in assay [10] was “inactive” in each case.

Consider `C=CCn1cc[n+](C)c1`, for which the outcome in assay [1], in [2], in assay [4], in assay [5], in [6] and in assay [7] was inactive. In addition, the Potency result in assay [3], in assay [8], in assay [9] and in assay [10] was “inactive” throughout.

As for `CCCCCC(=O)CC`, the result in assay [1], in assay [2], in [4], in [5], in assay [6] and in assay [7] was inactive. Besides, the Potency entry in assay [3], in assay [8] and in assay [9] was “inactive” each time.

Consider `CCCCC(CC)CCC(CC(C)C)OS(=O)(=O)O` (stereo not drawn), for which the call in assay [1], in assay [2], in assay [4], in assay [5], in assay [6] and in [7] was inactive. Moreover, the Potency result in assay [3], in [8] and in assay [10] was “inactive” each time.

In the case of `CC(=O)Nc1ccc(OCCOCCOc2ccc(NC(C)=O)cc2)cc1`, the compound was classed as inactive in assay [1], in assay [2], in assay [4], in assay [5], in [6] and in assay [7]. Further, the Potency result in [3], in assay [8] and in [9] was “inactive” throughout.

Take `O=C[C@@H](O)[C@H](O)[C@H](O)CO`: the result in [1], in assay [2], in assay [4], in assay [5], in [6] and in [7] was inactive. Further, the Potency result in assay [3], in assay [8], in assay [9] and in [10] was “inactive” each time.

On to `CCCCCCC(O)CO` (stereo not drawn), for which the outcome in assay [1], in assay [2], in assay [4], in [5], in assay [6] and in [7] was inactive. The Potency entry in assay [3] and in [8] was “inactive” throughout. For the same compound, the Potency in [9] is 12.3 µM (active).

`CCOc1ccccc1OCCN[C@H](C)Cc1ccc(OC)c(S(N)(=O)=O)c1`: the call in assay [1], in [2], in assay [4], in [5], in assay [6] and in assay [7] was inactive. Moreover, the Potency result in assay [3], in assay [8], in assay [9] and in [10] was “inactive” each time.

With `O=C(OOC(=O)c1ccccc1)c1ccccc1`, the compound was classed as inactive in [1], in assay [2], in assay [4], in [5], in assay [6] and in assay [7]. For the same compound, the Potency entry in assay [3], in assay [8] and in [9] was “inactive” each time.

With `CCOC(=O)CN1CCCC1=O`, the result in [1], in assay [2], in assay [4], in assay [5], in assay [6] and in assay [7] was inactive. The Potency entry in assay [3], in assay [8] and in assay [9] was “inactive” each time.

Turning to `O=CN1CCCCC1`, the outcome in assay [1], in [2], in [4], in assay [5], in assay [6] and in [7] was inactive. The Potency result in [3], in assay [8], in assay [9] and in [10] was “inactive” throughout.

For `CC(C)(C)C(=O)CC(=O)C(C)(C)C`, the call in assay [2], in [4], in [5], in [6] and in [7] was inactive. Besides, the Potency entry in assay [3], in [8] and in assay [10] was “inactive” throughout.

Consider `Clc1ccc2c(c1)Nc1ccccc1S2`, for which the call in assay [1], in assay [2], in assay [4], in assay [5], in assay [6] and in assay [7] was inactive. Moreover, the Potency result in assay [3], in assay [8], in assay [9] and in assay [10] was “inactive” in each case.

(Values after PubChem BioAssay (Tox21).)
